Laboratory results taken from publication PMC7862700, “An all-to-all approach to the identification of sequence-specific readers for epigenetic DNA modifications on cytosine”.

Assays:
Assay in all cases: DAPPL (digital affinity profiling via proximity ligation, sequencing); 10 mM Tris-HCl pH 7.5, 50 mM NaCl, 1 mM DTT, 4% glycerol, room temperature, 30 min; GST-TFs on glutathione beads, 16-mer random dsDNA library, 0.1% formaldehyde crosslink after washing; high values mean tight binding
Conditions in all cases: protein: recombinant; tags: N-terminal GST; dsDNA, one strand shown
FLI1 = target: T1, FLI1 (Homo sapiens, UniProt Q01543 1-452)
T1 sequence: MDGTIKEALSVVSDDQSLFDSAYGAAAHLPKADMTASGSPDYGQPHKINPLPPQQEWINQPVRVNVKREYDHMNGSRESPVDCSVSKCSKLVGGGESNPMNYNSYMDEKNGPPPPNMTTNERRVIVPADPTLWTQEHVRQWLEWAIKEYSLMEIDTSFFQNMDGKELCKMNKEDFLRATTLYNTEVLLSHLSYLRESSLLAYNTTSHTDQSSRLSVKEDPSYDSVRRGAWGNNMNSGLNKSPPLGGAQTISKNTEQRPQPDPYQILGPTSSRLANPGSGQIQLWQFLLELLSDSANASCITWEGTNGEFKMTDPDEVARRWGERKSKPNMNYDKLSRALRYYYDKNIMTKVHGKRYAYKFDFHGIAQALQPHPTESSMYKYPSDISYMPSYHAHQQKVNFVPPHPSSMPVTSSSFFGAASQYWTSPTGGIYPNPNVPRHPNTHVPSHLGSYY
Outline: (§1)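 Binding signal is defined as a hexamer's read frequency for one factor over its frequency for the tag-only sample. To obtain reads, GST-fused human transcription factors were expressed in yeast, captured on glutathione beads, barcoded with DNA and pooled with that sample. Pools met 200 nmole of a 16-mer random double-stranded DNA library in Tris/NaCl/DTT/glycerol buffer for 30 min at room temperature before washing, 0.1% formaldehyde crosslinking, proximity ligation (BsaI/T4 ligase, 1 h, 37 °C), PCR and Illumina NextSeq500 sequencing.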

ELK1 = target: T2, ELK1 (Homo sapiens, UniProt P19419 1-428)
T2 sequence: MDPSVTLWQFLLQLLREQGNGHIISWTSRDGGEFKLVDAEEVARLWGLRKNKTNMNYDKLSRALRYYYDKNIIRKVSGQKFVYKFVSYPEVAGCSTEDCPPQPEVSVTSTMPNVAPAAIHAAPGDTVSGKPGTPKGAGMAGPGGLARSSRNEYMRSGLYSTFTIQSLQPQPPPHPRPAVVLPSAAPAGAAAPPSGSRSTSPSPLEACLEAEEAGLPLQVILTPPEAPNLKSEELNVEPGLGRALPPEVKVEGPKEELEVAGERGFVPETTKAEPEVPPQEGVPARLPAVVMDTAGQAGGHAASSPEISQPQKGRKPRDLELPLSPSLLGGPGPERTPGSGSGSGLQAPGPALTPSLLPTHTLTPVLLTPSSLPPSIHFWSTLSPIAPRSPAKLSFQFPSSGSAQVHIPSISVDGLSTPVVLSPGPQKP
Outline: as §1

GABPA = target: T3, GABPA (Homo sapiens, UniProt Q06546 1-454)
T3 sequence: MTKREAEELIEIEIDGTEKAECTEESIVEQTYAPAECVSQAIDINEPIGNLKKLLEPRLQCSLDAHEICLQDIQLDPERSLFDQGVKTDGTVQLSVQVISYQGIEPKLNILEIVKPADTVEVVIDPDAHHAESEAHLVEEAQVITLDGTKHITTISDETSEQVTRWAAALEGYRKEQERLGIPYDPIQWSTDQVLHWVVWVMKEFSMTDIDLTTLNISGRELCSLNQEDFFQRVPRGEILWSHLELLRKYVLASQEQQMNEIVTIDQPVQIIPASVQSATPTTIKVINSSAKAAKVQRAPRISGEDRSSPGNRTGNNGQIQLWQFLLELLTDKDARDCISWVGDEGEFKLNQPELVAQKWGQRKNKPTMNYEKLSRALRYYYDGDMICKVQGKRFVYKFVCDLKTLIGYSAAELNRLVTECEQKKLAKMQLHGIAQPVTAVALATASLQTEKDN
Outline: as §1

ERG = target: T4, ERG (Homo sapiens, UniProt P11308 1-479)
T4 sequence: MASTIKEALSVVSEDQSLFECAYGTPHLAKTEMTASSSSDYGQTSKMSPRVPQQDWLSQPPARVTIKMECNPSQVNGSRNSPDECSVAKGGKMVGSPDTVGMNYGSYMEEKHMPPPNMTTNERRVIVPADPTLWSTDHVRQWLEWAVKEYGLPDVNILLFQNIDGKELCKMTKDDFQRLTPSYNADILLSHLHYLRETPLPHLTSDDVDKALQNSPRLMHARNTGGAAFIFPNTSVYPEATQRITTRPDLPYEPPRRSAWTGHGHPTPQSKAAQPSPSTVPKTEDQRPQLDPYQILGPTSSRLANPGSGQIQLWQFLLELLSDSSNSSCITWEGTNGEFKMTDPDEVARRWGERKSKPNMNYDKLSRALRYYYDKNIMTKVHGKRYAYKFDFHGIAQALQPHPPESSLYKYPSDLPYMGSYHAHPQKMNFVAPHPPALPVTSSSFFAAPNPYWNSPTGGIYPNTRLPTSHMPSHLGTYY
Outline: as §1

ELF1 = ELF1 (Homo sapiens, UniProt P32519 1-619)
Outline: as §1

EHF = target: T5, EHF (Homo sapiens, UniProt Q9NZC4 1-300)
T5 sequence: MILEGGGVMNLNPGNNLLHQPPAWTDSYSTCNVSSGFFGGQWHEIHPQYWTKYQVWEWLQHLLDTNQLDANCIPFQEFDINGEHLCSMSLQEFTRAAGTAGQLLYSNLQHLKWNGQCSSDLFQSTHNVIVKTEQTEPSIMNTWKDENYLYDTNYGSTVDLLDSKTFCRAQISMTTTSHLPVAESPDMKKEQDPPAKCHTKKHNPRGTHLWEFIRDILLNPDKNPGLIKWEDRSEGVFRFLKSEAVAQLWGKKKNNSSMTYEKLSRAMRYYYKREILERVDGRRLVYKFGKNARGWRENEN
Outline: as §1

SPI1 = SPI1 (Homo sapiens, UniProt P17947 1-270)
Outline: as §1

SPIB = SPIB (Homo sapiens, UniProt Q01892 1-262)
Outline: as §1

ELK3 = target: T6, ELK3 (Homo sapiens, UniProt P41970 1-407)
T6 sequence: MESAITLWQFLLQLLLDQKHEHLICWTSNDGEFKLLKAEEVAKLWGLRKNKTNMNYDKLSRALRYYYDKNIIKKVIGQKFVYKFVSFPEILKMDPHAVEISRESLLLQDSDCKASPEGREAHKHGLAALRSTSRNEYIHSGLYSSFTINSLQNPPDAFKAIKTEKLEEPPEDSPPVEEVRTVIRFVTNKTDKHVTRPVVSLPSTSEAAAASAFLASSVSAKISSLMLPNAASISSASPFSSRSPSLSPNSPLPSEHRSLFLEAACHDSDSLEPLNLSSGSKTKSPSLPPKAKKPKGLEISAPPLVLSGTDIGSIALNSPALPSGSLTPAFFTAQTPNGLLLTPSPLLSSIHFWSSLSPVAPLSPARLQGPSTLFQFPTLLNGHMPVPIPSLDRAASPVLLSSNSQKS
Outline: as §1

FEV = target: T7, FEV (Homo sapiens, UniProt Q99581 1-238)
T7 sequence: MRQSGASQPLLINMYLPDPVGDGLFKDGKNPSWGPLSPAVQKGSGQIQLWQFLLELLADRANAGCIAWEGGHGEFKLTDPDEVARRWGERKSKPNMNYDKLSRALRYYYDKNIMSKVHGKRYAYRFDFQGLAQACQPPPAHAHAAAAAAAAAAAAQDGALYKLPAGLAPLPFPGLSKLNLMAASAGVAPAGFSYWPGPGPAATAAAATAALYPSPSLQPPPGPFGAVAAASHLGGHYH
Outline: as §1

ETV5 = ETV5 (Homo sapiens, UniProt P41161 1-510)
Outline: as §1

SPIC = target: T8, SPIC (Homo sapiens, UniProt Q8N5J4 1-248)
T8 sequence: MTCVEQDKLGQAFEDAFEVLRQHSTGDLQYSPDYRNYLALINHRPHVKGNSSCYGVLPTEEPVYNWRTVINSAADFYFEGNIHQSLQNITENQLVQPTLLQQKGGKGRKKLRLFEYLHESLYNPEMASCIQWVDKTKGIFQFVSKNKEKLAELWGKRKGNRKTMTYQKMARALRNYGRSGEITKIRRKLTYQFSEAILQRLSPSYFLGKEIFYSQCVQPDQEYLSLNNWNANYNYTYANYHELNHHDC
Outline: as §1

ELF4 = ELF4 (Homo sapiens, UniProt Q99607 1-663)
Outline: as §1

ELK4 = target: T9, ELK4 (Homo sapiens, UniProt P28324-2 1-405)
T9 sequence: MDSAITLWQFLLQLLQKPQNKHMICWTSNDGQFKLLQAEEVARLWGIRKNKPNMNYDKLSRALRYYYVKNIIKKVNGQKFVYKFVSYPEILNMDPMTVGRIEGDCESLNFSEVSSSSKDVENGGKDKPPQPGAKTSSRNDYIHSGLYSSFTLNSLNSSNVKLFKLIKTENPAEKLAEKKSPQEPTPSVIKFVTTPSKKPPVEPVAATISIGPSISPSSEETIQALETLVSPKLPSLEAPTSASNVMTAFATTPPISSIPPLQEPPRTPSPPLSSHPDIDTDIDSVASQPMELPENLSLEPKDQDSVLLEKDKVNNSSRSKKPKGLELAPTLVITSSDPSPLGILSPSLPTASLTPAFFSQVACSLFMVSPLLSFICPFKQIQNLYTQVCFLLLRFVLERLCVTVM
Outline: as §1

ETV2 = target: T10, ETV2 (Homo sapiens, UniProt O00321 1-342)
T10 sequence: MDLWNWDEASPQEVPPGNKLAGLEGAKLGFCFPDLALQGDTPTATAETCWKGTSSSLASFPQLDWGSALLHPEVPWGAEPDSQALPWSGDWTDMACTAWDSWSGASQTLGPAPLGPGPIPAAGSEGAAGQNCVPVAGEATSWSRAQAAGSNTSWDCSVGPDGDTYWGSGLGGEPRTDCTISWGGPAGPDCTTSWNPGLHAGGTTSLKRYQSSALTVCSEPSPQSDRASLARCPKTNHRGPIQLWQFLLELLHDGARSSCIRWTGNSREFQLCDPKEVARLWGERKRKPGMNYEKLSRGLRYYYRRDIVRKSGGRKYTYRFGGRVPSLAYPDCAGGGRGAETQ
Outline: as §1

ELF3 = target: T11, ELF3 (Homo sapiens, UniProt P78545 1-371)
T11 sequence: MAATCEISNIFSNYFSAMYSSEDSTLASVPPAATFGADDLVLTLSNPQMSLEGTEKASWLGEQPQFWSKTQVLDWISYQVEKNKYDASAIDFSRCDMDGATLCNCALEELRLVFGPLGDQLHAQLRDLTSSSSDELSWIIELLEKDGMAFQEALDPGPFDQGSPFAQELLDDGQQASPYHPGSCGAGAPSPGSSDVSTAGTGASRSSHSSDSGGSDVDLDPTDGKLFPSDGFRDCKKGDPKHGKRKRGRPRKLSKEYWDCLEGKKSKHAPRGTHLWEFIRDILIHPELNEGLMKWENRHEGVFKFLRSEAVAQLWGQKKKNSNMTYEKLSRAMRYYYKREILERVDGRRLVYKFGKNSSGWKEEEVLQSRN
Outline: as §1

ETV1 = ETV1 (Homo sapiens, UniProt P50549 1-477)
Outline: as §1

Sequence of ELF1 (P32519 whole entry): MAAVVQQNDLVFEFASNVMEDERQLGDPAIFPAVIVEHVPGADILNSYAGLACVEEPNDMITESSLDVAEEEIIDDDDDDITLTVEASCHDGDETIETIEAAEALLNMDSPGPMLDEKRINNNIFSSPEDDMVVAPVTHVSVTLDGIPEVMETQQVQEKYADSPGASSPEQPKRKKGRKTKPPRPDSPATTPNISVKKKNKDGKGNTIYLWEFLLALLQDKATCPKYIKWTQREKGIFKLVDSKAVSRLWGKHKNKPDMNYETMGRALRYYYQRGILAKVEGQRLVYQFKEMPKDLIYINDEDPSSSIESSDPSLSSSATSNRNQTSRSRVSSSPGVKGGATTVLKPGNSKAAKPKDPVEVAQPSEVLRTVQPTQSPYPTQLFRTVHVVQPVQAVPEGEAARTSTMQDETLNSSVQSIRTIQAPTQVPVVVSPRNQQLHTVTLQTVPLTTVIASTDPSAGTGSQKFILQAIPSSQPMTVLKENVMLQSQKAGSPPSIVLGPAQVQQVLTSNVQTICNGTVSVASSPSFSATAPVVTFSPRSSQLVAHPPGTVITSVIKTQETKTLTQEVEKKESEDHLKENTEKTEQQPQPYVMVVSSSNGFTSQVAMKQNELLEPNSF
Sequence of ELF4 (Q99607 whole entry): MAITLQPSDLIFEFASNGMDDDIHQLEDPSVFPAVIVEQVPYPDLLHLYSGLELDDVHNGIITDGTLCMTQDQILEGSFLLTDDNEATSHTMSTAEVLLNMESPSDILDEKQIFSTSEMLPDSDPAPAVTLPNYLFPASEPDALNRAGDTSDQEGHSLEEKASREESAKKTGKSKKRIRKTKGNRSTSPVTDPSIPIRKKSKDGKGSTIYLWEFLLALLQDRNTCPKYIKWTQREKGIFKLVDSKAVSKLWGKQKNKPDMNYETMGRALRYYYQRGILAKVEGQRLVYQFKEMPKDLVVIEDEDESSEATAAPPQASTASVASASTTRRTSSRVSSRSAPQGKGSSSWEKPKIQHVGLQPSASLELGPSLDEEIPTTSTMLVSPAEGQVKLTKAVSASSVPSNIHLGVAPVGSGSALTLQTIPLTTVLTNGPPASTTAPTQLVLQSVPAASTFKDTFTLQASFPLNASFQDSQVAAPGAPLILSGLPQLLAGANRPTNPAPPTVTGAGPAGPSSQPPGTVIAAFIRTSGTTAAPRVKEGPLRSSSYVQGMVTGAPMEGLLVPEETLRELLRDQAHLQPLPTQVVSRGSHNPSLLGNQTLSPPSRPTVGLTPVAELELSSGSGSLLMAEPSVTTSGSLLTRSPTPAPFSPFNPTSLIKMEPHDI
Sequence of ETV5 (P41161 whole entry): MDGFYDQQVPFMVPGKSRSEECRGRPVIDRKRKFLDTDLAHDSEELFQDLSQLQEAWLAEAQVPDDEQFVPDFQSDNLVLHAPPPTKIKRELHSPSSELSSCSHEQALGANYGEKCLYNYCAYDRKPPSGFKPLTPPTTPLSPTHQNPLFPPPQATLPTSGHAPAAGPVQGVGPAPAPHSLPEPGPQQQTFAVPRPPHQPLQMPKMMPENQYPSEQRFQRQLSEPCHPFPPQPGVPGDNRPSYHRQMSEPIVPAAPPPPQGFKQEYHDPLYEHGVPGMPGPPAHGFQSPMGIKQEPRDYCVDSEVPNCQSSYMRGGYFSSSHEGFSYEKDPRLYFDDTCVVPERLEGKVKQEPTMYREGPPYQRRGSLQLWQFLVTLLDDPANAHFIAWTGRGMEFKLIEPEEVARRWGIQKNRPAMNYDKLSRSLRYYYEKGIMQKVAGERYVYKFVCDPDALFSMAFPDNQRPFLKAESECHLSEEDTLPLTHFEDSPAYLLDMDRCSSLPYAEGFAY
Sequence of SPIB (Q01892 whole entry): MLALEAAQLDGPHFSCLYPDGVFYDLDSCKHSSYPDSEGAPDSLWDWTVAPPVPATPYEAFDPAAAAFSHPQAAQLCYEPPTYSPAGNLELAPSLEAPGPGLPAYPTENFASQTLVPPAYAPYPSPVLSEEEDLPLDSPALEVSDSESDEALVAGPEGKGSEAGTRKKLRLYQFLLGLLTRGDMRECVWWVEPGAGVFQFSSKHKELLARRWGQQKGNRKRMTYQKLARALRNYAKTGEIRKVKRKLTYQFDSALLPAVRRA
Sequence of ETV1 (P50549 whole entry): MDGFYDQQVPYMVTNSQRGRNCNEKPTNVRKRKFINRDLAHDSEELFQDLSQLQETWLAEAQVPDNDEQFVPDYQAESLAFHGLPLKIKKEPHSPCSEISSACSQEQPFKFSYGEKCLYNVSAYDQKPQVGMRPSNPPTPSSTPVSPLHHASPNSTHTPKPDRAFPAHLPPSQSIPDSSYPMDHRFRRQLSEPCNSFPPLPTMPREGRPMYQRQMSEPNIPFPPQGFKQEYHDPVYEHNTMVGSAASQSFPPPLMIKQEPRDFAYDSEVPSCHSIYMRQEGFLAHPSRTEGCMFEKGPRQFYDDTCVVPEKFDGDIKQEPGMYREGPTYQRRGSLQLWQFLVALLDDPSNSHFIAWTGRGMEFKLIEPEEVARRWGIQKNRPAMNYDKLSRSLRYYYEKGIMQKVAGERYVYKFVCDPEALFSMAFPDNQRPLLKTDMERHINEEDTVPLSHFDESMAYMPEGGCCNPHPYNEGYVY

Sequence	binding signal (FLI1)	binding signal (ELK1)	binding signal (GABPA)	binding signal (ERG)	binding signal (ELF1)	binding signal (EHF)	binding signal (SPI1)	binding signal (SPIB)	binding signal (ELK3)	binding signal (FEV)	binding signal (ETV5)	binding signal (SPIC)	binding signal (ELF4)	binding signal (ELK4)	binding signal (ETV2)	binding signal (ELF3)	binding signal (ETV1)
CATATC	1.25 fold enrichment (6-mer frequency, TF over GST control)	1.39 fold enrichment (6-mer frequency, TF over GST control)	1.26 fold enrichment (6-mer frequency, TF over GST control)	1.37 fold enrichment (6-mer frequency, TF over GST control)	1.32 fold enrichment (6-mer frequency, TF over GST control)	1.36 fold enrichment (6-mer frequency, TF over GST control)	1.3 fold enrichment (6-mer frequency, TF over GST control)	1.32 fold enrichment (6-mer frequency, TF over GST control)	1.34 fold enrichment (6-mer frequency, TF over GST control)	1.4 fold enrichment (6-mer frequency, TF over GST control)	1.36 fold enrichment (6-mer frequency, TF over GST control)	1.23 fold enrichment (6-mer frequency, TF over GST control)	1.29 fold enrichment (6-mer frequency, TF over GST control)	1.24 fold enrichment (6-mer frequency, TF over GST control)	1.41 fold enrichment (6-mer frequency, TF over GST control)	1.28 fold enrichment (6-mer frequency, TF over GST control)	1.41 fold enrichment (6-mer frequency, TF over GST control)
TCCGGG	1.54 fold enrichment (6-mer frequency, TF over GST control)	1.55 fold enrichment (6-mer frequency, TF over GST control)	1.35 fold enrichment (6-mer frequency, TF over GST control)	1.56 fold enrichment (6-mer frequency, TF over GST control)	1.48 fold enrichment (6-mer frequency, TF over GST control)	1.48 fold enrichment (6-mer frequency, TF over GST control)	1.4 fold enrichment (6-mer frequency, TF over GST control)	1.65 fold enrichment (6-mer frequency, TF over GST control)	1.46 fold enrichment (6-mer frequency, TF over GST control)	1.36 fold enrichment (6-mer frequency, TF over GST control)	1.69 fold enrichment (6-mer frequency, TF over GST control)	1.63 fold enrichment (6-mer frequency, TF over GST control)	1.41 fold enrichment (6-mer frequency, TF over GST control)	1.37 fold enrichment (6-mer frequency, TF over GST control)	1.5 fold enrichment (6-mer frequency, TF over GST control)	1.41 fold enrichment (6-mer frequency, TF over GST control)	1.59 fold enrichment (6-mer frequency, TF over GST control)
CAAATG	1.11 fold enrichment (6-mer frequency, TF over GST control)	1.16 fold enrichment (6-mer frequency, TF over GST control)	1.08 fold enrichment (6-mer frequency, TF over GST control)	1.16 fold enrichment (6-mer frequency, TF over GST control)	1.22 fold enrichment (6-mer frequency, TF over GST control)	1.1 fold enrichment (6-mer frequency, TF over GST control)	1.25 fold enrichment (6-mer frequency, TF over GST control)	1.13 fold enrichment (6-mer frequency, TF over GST control)	1.09 fold enrichment (6-mer frequency, TF over GST control)	1.11 fold enrichment (6-mer frequency, TF over GST control)	1.09 fold enrichment (6-mer frequency, TF over GST control)	1.01 fold enrichment (6-mer frequency, TF over GST control)	1.15 fold enrichment (6-mer frequency, TF over GST control)	1.11 fold enrichment (6-mer frequency, TF over GST control)	1.19 fold enrichment (6-mer frequency, TF over GST control)	1.15 fold enrichment (6-mer frequency, TF over GST control)	1.19 fold enrichment (6-mer frequency, TF over GST control)
